The campaign covered roughly 69,000 compounds. Fewer than 10 were called active. Roughly 100% stayed inconclusive and do not appear here. No rule for the calls is given here. Some of the results follow.

The values below come from PubChem BioAssay AID447 (National Center for Advancing Translational Sciences (NCATS), 2006).

Chain of UDP-N-acetylglucosamine--peptide N-acetylglucosaminyltransferase 110 kDa subunit (Homo sapiens) (O15294 whole entry, looked up): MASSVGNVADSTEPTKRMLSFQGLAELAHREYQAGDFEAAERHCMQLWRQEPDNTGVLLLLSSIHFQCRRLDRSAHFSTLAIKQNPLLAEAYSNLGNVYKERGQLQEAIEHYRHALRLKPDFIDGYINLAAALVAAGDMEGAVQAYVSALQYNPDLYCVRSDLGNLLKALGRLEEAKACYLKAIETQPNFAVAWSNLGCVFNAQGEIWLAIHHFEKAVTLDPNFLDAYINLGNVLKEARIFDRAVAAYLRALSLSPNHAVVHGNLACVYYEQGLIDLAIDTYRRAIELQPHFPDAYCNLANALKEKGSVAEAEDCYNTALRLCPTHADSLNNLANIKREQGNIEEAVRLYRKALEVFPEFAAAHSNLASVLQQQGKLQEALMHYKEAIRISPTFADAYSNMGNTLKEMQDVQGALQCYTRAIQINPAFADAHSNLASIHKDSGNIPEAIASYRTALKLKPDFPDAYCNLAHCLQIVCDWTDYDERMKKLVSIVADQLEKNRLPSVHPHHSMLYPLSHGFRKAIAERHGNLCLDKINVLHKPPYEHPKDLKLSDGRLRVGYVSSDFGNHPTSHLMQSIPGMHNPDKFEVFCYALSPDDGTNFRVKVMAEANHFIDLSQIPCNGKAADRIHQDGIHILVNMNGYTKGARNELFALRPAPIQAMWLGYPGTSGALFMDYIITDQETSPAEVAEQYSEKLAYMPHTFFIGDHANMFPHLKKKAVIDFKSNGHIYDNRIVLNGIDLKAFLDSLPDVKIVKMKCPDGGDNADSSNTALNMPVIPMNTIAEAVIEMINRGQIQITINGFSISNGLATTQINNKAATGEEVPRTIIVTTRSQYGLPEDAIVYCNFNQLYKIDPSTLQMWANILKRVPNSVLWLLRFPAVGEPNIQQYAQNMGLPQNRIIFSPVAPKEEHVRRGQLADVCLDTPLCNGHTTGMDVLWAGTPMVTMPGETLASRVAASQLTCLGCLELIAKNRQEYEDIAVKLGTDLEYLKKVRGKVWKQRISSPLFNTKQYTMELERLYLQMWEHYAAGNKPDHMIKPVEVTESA

This test addresses UDP-N-acetylglucosamine--peptide N-acetylglucosaminyltransferase 110 kDa subunit (Homo sapiens) (UniProt O15294). Kind of test: O-Glc NAc Transferase (sOGT). The conditions noted are these: sOGT fluorescence polarization UDP-GlcNAc probe displacement. The text has this: NIH Molecular Libraries Screening Centers Network [MLSCN]
NIH Chemical Genomics Center [NCGC]
Suzanne Walker [Harvard Medical School]
OGT is the sole enzyme that mediates the attachment of O-GlcNAc groups to serine and threonine residues in the nucleus and cytoplasm of eukaryotic cells, and no specific inhibitors are known. This type of glycosylation is involved in signal transduction and plays a key role in many essential cellular processes. High O-GlcNAc levels have been correlated to insulin resistance and type 2 diabetes. In addition to elucidating the role of O-GlcNAc in cellular processes, inhibitors of OGT might be useful in studying and perhaps treating type 2 diabetes. Since HTS-amenable direct assay for OGT activity is currently unavailable, a simpler substrate-displacement screen was performed. The signal measured is based on the change in fluorescence polarization of a fluorescein-labeled UDP-GlcNAc upon displacement from its complex with OGT. Recombinant truncated version of the enzyme, sOGT, as well as labeled probe, were made available by Suzanne Walker and Benjamin Gross, Harvard Medical School. […]
Three uL of reagents were dispensed to 1536-well Greiner black plates. […] The plates were incubated for 15 min at room temperature, and then read on ViewLux (Perkin-Elmer) High-throughput CCD imager using fluorescein polarization filter set and 45 seconds exposure time. […]
Regarding `O=C1CCCN1CC#CCN1CCCC1`, the Potency was 29.9 µM (active).
